This is an account of results in PubChem BioAssay (NCATS).

Each structure is given as a SMILES string. “And” between values parts separate entries of the source, which are not always exact repeats. Equal values may be shown once. Results filed as inconclusive are left out. The source made the active and inactive calls. Unless noted, calls follow the shape of the full dose curve.

For test [1], the target named is Bile acid receptor (Homo sapiens) (UniProt Q96RI1). The test is described as follows: qHTS assay for small molecule antagonists of farnesoid X receptor signaling (AID 588526). Also: potency is read from the fitted curve at half-maximal effect. The method, boiled down:
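Concentration-response titrations were fitted to the Hill equation for half-maximal inhibition and maximal response, with data normalised to 50 uM chenodeoxycholic acid and DMSO control wells. Cells: FXR-UAS-bla HEK293T, dialyzed FBS.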

Test [2] addresses Glucocorticoid receptor (Homo sapiens) (UniProt P04150). Description: qHTS assay for small molecule agonists of glucocorticoid receptor signaling (AID 588532; active = well fitted curve in the direction sought with a large enough effect in the signal ratio, with a control signal flat; the % refers to the signal ratio;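 also: 100% = dexamethasone at 0.1 µM and 0% = DMSO only wells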). To be noted: HeLa MMTV-bla, beta-lactamase ratio, agonist, 18 h; stronger effect = higher value; percent of dexamethasone control, DMSO zero. Put shortly: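 Stimulation of a glucocorticoid response element-driven beta-lactamase gene was measured in HeLa cells. Responses were scaled between DMSO basal and 0.1 uM dexamethasone, then fitted for half-maximal stimulation.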
In general terms: Quantitative high-throughput screening tests each substance at several concentrations.

For test [3] the target is unchanged. Description: qHTS assay for small molecule antagonists of glucocorticoid receptor signaling (AID 588533; active = well fitted inhibition curve with a large enough effect in the signal ratio, with a control signal flat, not every such curve was filed as active; the % refers to the signal ratio;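 also: cells stimulated with 2 nM dexamethasone as agonist; % is scaled to controls: 0 for no effect and ±100 for the full control effect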). The method, boiled down:
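Antagonist-mode qHTS: compound titrations added to GRE-bla HeLa cells, then dexamethasone 2 nM final; 18 h, 37 C. CCF4 FRET fluorescence normalized to dexamethasone and DMSO; IC50 from Hill fit.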

Test [4] has as its target Peroxisome proliferator-activated receptor delta (Homo sapiens) (UniProt Q03181). The test is described as follows: qHTS assay for small molecule agonists of peroxisome proliferator-activated receptor delta signaling (AID 588534).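 Also: 0% = DMSO basal wells and 100% = positive control agonist at 10 µM.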 The method, boiled down:
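Cell-based beta-lactamase reporter assay run in agonist mode: cells seeded and incubated 5 hrs at 37 C, compounds added and incubated 18 hrs at 37 C. CCF4 dye fluorescence read after 2 hrs at RT; EC50 and efficacy from Hill fits.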

Test [5] in a line: qHTS assay for small molecule antagonists of peroxisome proliferator-activated receptor delta signaling (AID 588535; active = well fitted inhibition curve with a large enough effect in the signal ratio, with a control signal flat, not every such curve was filed as active; the % refers to the signal ratio;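 as to max response: cells co-treated with a PPAR-delta agonist as stimulator during compound exposure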). To be noted: HEK293T PPARd-UAS-bla, beta-lactamase FRET ratio, 18 h; 460 nm channel. Put shortly:
(§1)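 GeneBLAzer PPAR-delta-UAS-bla HEK293T cells in medium with 2% charcoal/dextran FBS were preincubated 5 hrs at 37 C, then given compounds, incubated 18 hrs at 37 C, and read by CCF4 beta-lactamase fluorescence; IC50 from Hill fits.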

Test [6] deals with Peroxisome proliferator-activated receptor delta (Homo sapiens) (UniProt Q03181). The description is as above. Put shortly: as §1
Peroxisome proliferator-activated receptor delta (Homo sapiens), sequence (Q03181 whole entry, looked up): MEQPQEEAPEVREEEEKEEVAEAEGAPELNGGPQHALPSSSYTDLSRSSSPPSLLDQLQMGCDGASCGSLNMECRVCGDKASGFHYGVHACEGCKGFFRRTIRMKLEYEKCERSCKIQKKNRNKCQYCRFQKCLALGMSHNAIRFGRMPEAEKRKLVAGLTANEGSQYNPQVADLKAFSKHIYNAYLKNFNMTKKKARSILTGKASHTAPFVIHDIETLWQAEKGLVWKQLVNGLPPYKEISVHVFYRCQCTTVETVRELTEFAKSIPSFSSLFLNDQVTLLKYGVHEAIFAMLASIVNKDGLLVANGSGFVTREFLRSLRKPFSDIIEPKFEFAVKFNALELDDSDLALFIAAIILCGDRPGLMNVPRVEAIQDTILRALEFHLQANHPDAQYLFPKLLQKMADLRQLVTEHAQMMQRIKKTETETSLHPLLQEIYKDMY
The target in test [7] is Peroxisome proliferator-activated receptor gamma (Homo sapiens) (UniProt P37231). The test is described as follows: qHTS assay for small molecule agonists of peroxisome proliferator-activated receptor gamma signaling (AID 588536; active = well fitted curve in the direction sought with a large enough effect in the signal ratio, with a control signal flat, not every such curve was filed as active; the % refers to the signal ratio;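 also: 0% = DMSO basal wells and 100% = rosiglitazone at 2 µM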). Put shortly: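 HEK293 UAS-bla reporter line, 1% charcoal/dextran FBS; titration, 16 h, 37 C; CCF4 loading 2 h RT; fluorescence 460/530 nm. Normalized to rosiglitazone 2 uM = 100%, DMSO = 0%.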
Peroxisome proliferator-activated receptor gamma (Homo sapiens), sequence (P37231 whole entry, looked up): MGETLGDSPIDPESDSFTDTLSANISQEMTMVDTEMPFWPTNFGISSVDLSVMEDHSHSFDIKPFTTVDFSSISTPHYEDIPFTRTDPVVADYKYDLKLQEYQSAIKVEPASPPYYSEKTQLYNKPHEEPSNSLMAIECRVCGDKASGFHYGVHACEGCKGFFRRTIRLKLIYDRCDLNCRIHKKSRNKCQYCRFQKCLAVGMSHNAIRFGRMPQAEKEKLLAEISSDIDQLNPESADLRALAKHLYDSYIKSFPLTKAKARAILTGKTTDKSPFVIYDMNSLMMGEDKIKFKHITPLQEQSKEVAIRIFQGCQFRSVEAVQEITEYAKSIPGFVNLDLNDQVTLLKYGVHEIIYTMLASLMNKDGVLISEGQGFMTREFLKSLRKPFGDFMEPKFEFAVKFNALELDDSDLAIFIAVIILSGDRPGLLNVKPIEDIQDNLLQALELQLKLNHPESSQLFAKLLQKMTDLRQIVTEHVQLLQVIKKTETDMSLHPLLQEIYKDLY

Test [8] shares this target. Description: qHTS assay for small molecule antagonists of peroxisome proliferator-activated receptor gamma signaling (AID 588537; active = well fitted inhibition curve with a large enough effect in the signal ratio, with a control signal flat, not every such curve was filed as active; the % refers to the signal ratio;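 also: reporter cells co-stimulated with 50 nM rosiglitazone agonist during compound treatment; % of control where 0% means no effect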). Put shortly:
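PPAR-gamma-UAS-bla HEK293 cells (3000/well, 1% charcoal/dextran-stripped FBS) were preincubated 6-6.5 h at 37 C, given titrated compounds, then stimulated with 50 nM rosiglitazone for 16 h. Beta-lactamase activity was read with CCF4 dye; IC50 came from Hill fits.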

Test [9] concerns the target Vitamin D3 receptor (Homo sapiens) (UniProt P11473). The test is described as follows: qHTS assay for small molecule antagonists of vitamin D receptor signaling (AID 588541).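 Also: receptor activated by calcitriol during compound treatment; series mostly up to about 77 µM; % is scaled to controls: 0 for no effect and ±100 for the full control effect.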 Put shortly: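 VDR-UAS-bla HEK293T cells (2000/well, 2% charcoal-stripped FBS) were treated with titrated compounds plus 1-alpha,25-dihydroxyvitamin D3 (50 nM or 3 nM final) for 16 h at 37 C. CCF4 beta-lactamase fluorescence was read; Hill fits gave IC50.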

For test [10] the target is unchanged. The test is described as follows: qHTS assay for small molecule agonists of vitamin D receptor signaling (AID 588543).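 Also: 0% = DMSO basal and 100% = reference agonist control.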 The method, boiled down: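 VDR-UAS-bla HEK293T cells, 2000/well, 2% charcoal-stripped FBS; compound titration 16 h at 37 C; CCF4 beta-lactamase ratio read. Normalized to 50 nM 1-alpha,25-dihydroxyvitamin D3 (100%) and DMSO; Hill fit gives EC50, efficacy.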

Test [11] can be described thus: qHTS assay for small molecule agonists of retinoid X receptor alpha signaling (AID 588544).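 As to activation: 0% = DMSO basal wells and 100% = reference agonist.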 To be noted: HEK293T RXRa-UAS-bla, beta-lactamase reporter, 18 h; 530 nm emission.
Test [12] has as its target Thyroid hormone receptor beta (Homo sapiens) (UniProt P10828). Description: qHTS assay for small molecule agonists of thyroid hormone receptor beta signaling (AID 588545).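 Also: 0% = DMSO only and 100% = 10 nM T3.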 The method, boiled down: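 Compounds were tested as agonists in TR-UAS-bla-GripTite HEK 293 cells. After 18 hrs at 37 C, CCF4 substrate was added and fluorescence read after 2 hrs at room temperature.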

Test [13] is described as follows: qHTS assay for small molecule antagonists of retinoid X receptor alpha signaling (AID 588546; active = well fitted inhibition curve with a large enough effect in the signal ratio, with a control signal flat, not every such curve was filed as active; the % refers to the signal ratio; also: potency is read from the fitted curve at half-maximal effect;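 as to max response: cells stimulated with 9-cis-retinoic acid as agonist; % is scaled to controls: 0 for no effect and ±100 for the full control effect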). To be noted: HEK293T RXRa-UAS-bla, beta-lactamase ratio, antagonist mode; measured here: W530 green channel, cytotoxicity proxy. The method, boiled down: (§2)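 Beta-lactamase reporter inhibition, read as CCF4 fluorescence ratio (ex 405, em 460/530 nm) after 2 h at RT. HEK293T UAS-bla cells, 2500/well, were stimulated with 9-cis-RA at 500 or 100 nM final alongside test compound for 18 h at 37 C.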

The target of test [14] is Retinoic acid receptor RXR-alpha (Homo sapiens) (UniProt P19793). The description is as above. The following applies: HEK293T RXRa-UAS-bla, beta-lactamase ratio, antagonist mode. Put shortly:
as §2

For test [15], the target named is Thyroid hormone receptor beta (Homo sapiens) (UniProt P10828). The test is described as follows: qHTS assay for small molecule antagonists of thyroid hormone receptor beta signaling (AID 588547; active = well fitted inhibition curve with a large enough effect in the signal ratio, with a control signal flat, not every such curve was filed as active; the % refers to the signal ratio;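 also: cells stimulated with 0.4 nM T3 agonist during compound exposure; series mostly up to about 77 µM; % is scaled to controls: 0 for no effect and ±100 for the full control effect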). To be noted: TR-UAS-bla HEK293, beta-lactamase ratio, antagonist mode, 18 h. Put shortly:
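TR-UAS-bla GripTite HEK293 cells in 2% charcoal/dextran FBS medium were preincubated 4 h at 37 C, given compound (0.59 nM to 92 uM) plus 0.4 nM T3 (final) for 18 h, then CCF4 for 2 h at RT; Hill fit gave IC50.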

The target in test [16] is Voltage-gated inwardly rectifying potassium channel KCNH2 (Homo sapiens) (UniProt Q12809). Description: qHTS Assay for Small Molecule Inhibitors of the Human hERG Channel Activity (AID 588834; active = well fitted inhibition curve with a large enough effect;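 also: top concentration of the series differs between compounds; % is scaled to controls: 0 for no effect and ±100 for the full control effect; lower thallium flux fluorescence means stronger hERG block; nearly all actives have a fitted effect of over 50% in size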). The method, boiled down:
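U2OS cells BacMam-transduced with hERG, 2000 cells/well, compound ~10 min at 37 °C before stimulation buffer. FluxOR thallium flux fluorescence read kinetically on FDSS; decrease indicates block; AC50 from Hill fits.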

The target in test [17] is Luciferin 4-monooxygenase (Photinus pyralis) (UniProt P08659). The test is described as follows: Biochemical firefly luciferase enzyme assay for NPC (AID 624030; active = well fitted inhibition curve with a large enough effect;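 also: purified P. pyralis luciferase at 10 nM with luciferin and ATP substrate; series mostly up to about 59 µM; 0% = DMSO and -100% = full luciferase inhibition by PTC124 control; nearly all actives have a fitted effect of over 70% in size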). The method, boiled down:
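Counter-screen for direct inhibition of the luciferase enzyme by approved-drug library compounds, run at 10 nM enzyme in 50 mM Tris acetate (final). Luminescence was read within 5 min of enzyme-buffer addition and normalized to PTC124 versus DMSO (0%).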

In test [18] the target is Retinoic acid receptor RXR-alpha (Homo sapiens) (UniProt P19793). The test is described as follows: qHTS assay for small molecule agonists of retinoid X receptor alpha signaling (AID 588544).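 As to activation: 0% = DMSO basal wells and 100% = reference agonist.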
Retinoic acid receptor RXR-alpha (Homo sapiens), sequence (P19793 whole entry, looked up): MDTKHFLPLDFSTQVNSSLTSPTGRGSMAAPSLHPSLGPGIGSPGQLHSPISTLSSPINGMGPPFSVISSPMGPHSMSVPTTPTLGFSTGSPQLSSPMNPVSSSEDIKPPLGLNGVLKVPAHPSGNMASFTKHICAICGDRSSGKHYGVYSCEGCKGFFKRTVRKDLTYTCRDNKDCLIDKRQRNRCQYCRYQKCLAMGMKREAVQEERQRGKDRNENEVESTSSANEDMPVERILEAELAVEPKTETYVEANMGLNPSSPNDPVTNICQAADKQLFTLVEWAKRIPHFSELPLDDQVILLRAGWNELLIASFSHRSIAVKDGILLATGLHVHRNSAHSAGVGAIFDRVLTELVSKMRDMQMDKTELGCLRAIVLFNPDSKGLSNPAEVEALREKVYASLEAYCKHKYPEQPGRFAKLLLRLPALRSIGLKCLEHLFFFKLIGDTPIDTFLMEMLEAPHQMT

Luciferin 4-monooxygenase (Photinus pyralis), sequence (P08659 whole entry, looked up): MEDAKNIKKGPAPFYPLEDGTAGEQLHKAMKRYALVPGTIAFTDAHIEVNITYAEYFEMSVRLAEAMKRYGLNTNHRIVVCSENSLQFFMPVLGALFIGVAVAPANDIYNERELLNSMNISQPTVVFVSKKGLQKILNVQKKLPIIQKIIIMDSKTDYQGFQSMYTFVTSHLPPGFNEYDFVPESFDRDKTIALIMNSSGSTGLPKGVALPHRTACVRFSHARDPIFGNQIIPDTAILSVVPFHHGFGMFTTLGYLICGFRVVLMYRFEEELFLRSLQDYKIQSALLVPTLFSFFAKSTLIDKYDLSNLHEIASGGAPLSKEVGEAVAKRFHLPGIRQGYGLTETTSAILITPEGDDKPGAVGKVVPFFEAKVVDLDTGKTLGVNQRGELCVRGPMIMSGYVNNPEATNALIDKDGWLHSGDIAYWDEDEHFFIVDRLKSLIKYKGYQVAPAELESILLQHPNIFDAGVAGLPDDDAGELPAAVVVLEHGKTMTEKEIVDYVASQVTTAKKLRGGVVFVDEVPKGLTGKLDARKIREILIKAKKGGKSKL
Bile acid receptor (Homo sapiens), sequence (Q96RI1 whole entry, looked up): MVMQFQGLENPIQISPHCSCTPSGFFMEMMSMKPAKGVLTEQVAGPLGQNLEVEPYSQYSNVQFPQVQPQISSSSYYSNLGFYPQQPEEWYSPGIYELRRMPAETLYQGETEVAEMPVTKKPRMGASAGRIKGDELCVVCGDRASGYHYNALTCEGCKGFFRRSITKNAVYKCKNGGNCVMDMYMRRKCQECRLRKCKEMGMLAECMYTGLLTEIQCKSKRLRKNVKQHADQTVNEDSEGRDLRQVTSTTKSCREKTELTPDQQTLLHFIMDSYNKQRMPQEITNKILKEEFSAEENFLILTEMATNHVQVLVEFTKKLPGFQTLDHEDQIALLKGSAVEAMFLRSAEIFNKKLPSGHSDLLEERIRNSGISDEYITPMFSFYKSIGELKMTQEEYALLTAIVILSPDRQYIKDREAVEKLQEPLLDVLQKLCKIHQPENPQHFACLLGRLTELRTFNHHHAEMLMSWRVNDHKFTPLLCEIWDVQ
Glucocorticoid receptor (Homo sapiens), sequence (P04150 whole entry, looked up): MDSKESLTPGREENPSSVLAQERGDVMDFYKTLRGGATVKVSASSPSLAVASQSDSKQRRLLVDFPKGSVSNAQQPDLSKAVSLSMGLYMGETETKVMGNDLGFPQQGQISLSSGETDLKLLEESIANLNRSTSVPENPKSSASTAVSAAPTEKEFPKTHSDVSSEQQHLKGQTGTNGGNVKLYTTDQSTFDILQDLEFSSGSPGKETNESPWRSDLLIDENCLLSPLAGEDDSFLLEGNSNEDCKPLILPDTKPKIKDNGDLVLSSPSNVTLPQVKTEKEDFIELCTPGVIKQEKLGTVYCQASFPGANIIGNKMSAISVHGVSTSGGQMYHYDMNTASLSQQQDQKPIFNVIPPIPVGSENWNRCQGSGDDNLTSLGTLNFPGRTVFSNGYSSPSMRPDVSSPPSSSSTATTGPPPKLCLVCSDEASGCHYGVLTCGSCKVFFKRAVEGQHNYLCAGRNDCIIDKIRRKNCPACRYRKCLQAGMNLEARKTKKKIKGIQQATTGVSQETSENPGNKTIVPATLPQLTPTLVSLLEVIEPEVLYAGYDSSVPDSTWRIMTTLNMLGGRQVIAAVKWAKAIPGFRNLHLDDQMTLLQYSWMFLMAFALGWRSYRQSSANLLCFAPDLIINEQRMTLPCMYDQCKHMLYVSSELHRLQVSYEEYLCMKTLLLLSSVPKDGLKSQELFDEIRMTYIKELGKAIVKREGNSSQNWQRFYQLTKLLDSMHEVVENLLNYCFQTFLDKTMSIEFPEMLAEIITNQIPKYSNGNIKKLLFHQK
Voltage-gated inwardly rectifying potassium channel KCNH2 (Homo sapiens), sequence (Q12809 whole entry, looked up): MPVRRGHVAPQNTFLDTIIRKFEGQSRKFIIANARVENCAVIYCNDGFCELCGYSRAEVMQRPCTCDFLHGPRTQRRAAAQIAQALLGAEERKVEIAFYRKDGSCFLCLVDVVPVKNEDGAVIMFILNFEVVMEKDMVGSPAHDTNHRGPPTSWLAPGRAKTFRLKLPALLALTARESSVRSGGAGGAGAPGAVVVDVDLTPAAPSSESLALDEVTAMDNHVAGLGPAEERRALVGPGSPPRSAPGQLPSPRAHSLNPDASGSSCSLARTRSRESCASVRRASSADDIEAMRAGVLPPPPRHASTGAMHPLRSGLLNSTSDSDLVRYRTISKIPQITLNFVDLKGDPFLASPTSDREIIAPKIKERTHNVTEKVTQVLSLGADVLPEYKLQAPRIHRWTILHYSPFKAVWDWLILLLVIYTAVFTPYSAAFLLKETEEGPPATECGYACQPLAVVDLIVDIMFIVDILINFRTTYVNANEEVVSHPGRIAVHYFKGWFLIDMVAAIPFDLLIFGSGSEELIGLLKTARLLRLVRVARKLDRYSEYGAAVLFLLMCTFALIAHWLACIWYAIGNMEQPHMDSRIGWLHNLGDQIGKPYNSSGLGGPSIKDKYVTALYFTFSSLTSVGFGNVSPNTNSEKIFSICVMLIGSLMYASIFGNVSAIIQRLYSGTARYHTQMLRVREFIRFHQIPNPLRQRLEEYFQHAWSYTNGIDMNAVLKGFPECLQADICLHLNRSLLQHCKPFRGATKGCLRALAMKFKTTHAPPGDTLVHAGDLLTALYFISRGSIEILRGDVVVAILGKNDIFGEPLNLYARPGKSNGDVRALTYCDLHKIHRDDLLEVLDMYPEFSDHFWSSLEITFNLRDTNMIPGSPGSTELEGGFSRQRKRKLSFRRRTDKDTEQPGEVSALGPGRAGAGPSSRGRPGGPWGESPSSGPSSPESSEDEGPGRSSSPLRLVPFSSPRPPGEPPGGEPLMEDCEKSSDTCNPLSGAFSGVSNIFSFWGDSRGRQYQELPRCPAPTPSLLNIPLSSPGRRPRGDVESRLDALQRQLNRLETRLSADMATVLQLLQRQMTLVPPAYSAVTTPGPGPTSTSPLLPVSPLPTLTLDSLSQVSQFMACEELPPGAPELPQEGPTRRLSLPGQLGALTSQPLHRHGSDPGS
Thyroid hormone receptor beta (Homo sapiens), sequence (P10828 whole entry, looked up): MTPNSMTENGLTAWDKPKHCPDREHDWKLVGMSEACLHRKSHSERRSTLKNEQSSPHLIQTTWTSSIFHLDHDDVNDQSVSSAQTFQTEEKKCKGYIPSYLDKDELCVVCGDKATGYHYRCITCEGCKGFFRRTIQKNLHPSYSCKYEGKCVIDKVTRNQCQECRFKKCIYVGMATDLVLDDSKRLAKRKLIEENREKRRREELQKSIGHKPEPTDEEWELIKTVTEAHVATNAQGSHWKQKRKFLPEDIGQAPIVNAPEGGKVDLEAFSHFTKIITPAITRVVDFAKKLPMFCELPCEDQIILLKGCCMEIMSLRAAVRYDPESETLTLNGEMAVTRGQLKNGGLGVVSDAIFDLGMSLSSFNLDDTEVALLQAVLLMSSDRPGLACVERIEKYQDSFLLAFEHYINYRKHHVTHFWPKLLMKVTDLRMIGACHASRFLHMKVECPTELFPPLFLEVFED

As for `OCCOc1ccccc1`, the Potency entry in test [1], in test [3], in test [8], in test [16] and in test [17] was “inactive” throughout. Also, the activation in [2] was 0.307% (inactive) and -9.57% (inactive) and -3.52% (inactive). Moreover, the outcome in [4], in [6], in test [7], in [9], in test [10] and in test [12] was inactive. Besides, the max response in test [5] was 16.7% and 12.5% and -5.77%; in test [11], -2.94% and -12.9% and -4.25%; in test [13], -0.71% and -11.6% and -11.4%; in test [14] it was 15.3% (inactive) and -5.21% (inactive) and -13.9% (inactive). In addition, the activity change % (negative = inhibition) in test [15] was 12.7% (inactive) and 7.54% (inactive) and 6.22% (inactive).

With `Cc1cn([C@H]2C[C@H](N=[N+]=[N-])[C@@H](CO)O2)c(=O)[nH]c1=O`, in test [4], the molecule was classed as inactive.

Turning to `O=c1[nH]c2ccccc2n1C1CCN(CCCC(c2ccc(F)cc2)c2ccc(F)cc2)CC1`, in [2], the activation is 4.7% (inactive). The Potency result in test [3] and in test [17] was “inactive” in each case. In test [13], the max response was -25.7%. In addition, the Potency in test [14] is 17.8 µM (active).

Turning to `O=NN(CCCl)C(=O)NCCCl`, in test [4], the molecule was classed as inactive.

With `C[C@@H]1C[C@H]2[C@@H]3CCC4=CC(=O)C=C[C@]4(C)[C@@]3(F)[C@@H](O)C[C@]2(C)[C@@]1(O)C(=O)CO`, the outcome in [4] was inactive.

In the case of `C[C@]12CCC(=O)C(O)=C1CC[C@@H]1[C@@H]2CC[C@]2(C)C(=O)CC[C@@H]12`, the activation in [2] was 2.34% (inactive). The Potency entry in test [3], in test [8] and in test [18] was “inactive” each time. Besides, the result in [7], in [9] and in test [10] was inactive. Further, the max response in [11] was 21.6%; in test [13], 17.4%; in [14] it was 13.8% (inactive). Besides, in test [15], the activity change % (negative = inhibition) was 9.32% (inactive).

With `CC1=C(/C=C/C(C)=C/C=C/C(C)=C/C(=O)Nc2ccc(O)cc2)C(C)(C)CCC1`, the result in test [4] was inactive.

Take `N[C@@H](Cc1ccc(N(CCCl)CCCl)cc1)C(=O)O`: the Potency in test [1] is 39.8 µM (active). In addition, in test [2], the activation is 7.11% (inactive) and 5.34% (inactive). Besides, the Potency entry in test [3] and in [17] was “inactive” throughout.

On to `CCOP(=S)(OCC)Oc1cc(C)nc(C(C)C)n1`, for which the activation in test [2] is -2.71% (inactive). The Potency entry in [3], in [8], in [18], in test [16] and in [17] was “inactive” throughout. The molecule was classed as inactive in [4], in test [6], in test [7] and in test [12]. Also, the max response in test [5] is -10.2% and 44.9%; in test [11], -5.09% and -15.6%; in [13], -12.3% and -5.87%; in test [14], -2.21% (inactive) and -10% (inactive). Further, in [15], the activity change % (negative = inhibition) was -8.33% (inactive) and 8.71% (inactive).

As to `CCCN(CCC)S(=O)(=O)c1ccc(C(=O)O)cc1`, the molecule was called inactive in [4].

For `Cc1ccc(C)c(OCCCC(C)(C)C(=O)O)c1`, in test [4], the molecule was called inactive.
